Measurements as given in the supplement of paper PMC6555819.

Tests used:
Experiment in all cases: PBM binding z-score (relative to random genomic background probes); higher = stronger binding; sequences stand for … in GC…GCGATTGACAGCGTAGAATGAAGG
[1] = test system: FXR:RXRa (NR concentration 270 nM, RXRa partner concentration 90 nM)
Method in brief: (§1)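 Regression normalization was applied to scanned fluorescence from custom Agilent 4×180K protein-binding microarrays. Before scanning, arrays were incubated 1 h with ligand-free nuclear receptor dimers, and binding was detected with antibodies against each partner (one per run). Binding z-scores use the random background probes as reference.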

[2] = test system: LXRa:RXRa (NR concentration 270 nM, RXRa partner concentration 90 nM)
Method in brief: as §1

[3] = test system: LXRa homodimer (NR concentration 270 nM)
Method in brief: as §1

[4] = test system: LXRb:RXRa (NR concentration 270 nM, RXRa partner concentration 90 nM)
Method in brief: as §1

[5] = test system: LXRb homodimer (NR concentration 270 nM)
Method in brief: as §1

[6] = test system: PPARa:RXRa (NR concentration 270 nM, RXRa partner concentration 90 nM)
Method in brief: as §1

[7] = test system: PPARg:RXRa (NR concentration 180 nM, RXRa partner concentration 90 nM)
Method in brief: as §1

[8] = test system: PPARg:RXRa 270nM:90nM, anti-RXR (NR concentration 270 nM, RXRa partner concentration 90 nM)
Method in brief: as §1

[9] = test system: PPARg:RXRa 30nM:10nM, anti-RXR (NR concentration 30 nM, RXRa partner concentration 10 nM)
Method in brief: as §1

[10] = test system: PPARg:RXRa 90nM:30nM, anti-RXR (NR concentration 90 nM, RXRa partner concentration 30 nM)
Method in brief: as §1

[11] = test system: PPARg:RXRa DBDmut IVT, anti-RXR (DBD mutation: RXRa K156A/R161A, NR concentration 270 nM, RXRa partner concentration 90 nM)
Method in brief: as §1

[12] = test system: PPARg:RXRa IVT, anti-PPARg (NR concentration 270 nM, RXRa partner concentration 90 nM)
Method in brief: as §1

[13] = test system: PPARg DBDmut:RXRa IVT, anti-PPARg (DBD mutation: PPARg1 K132A/R137A, NR concentration 270 nM, RXRa partner concentration 90 nM)
Method in brief: as §1

[14] = test system: PPARg DBDmut IVT, anti-PPARg (DBD mutation: PPARg1 K132A/R137A, NR concentration 270 nM)
Method in brief: as §1

[15] = test system: PPARg homodimer (NR concentration 180 nM)
Method in brief: as §1

[16] = test system: PXR homodimer (NR concentration 270 nM)
Method in brief: as §1

[17] = test system: RARa:RXR (NR concentration 270 nM, RXRa partner concentration 90 nM)
Method in brief: as §1

[18] = test system: RARa homodimer (NR concentration 270 nM)
Method in brief: as §1

[19] = test system: RARb:RXRa (NR concentration 270 nM, RXRa partner concentration 90 nM)
Method in brief: as §1

[20] = test system: PXR:RXRa (NR concentration 270 nM, RXRa partner concentration 90 nM)
Method in brief: as §1

Sequence | PBM binding z-score [1] | PBM binding z-score [2] | PBM binding z-score [3] | PBM binding z-score [4] | PBM binding z-score [5] | PBM binding z-score [6] | PBM binding z-score [7] | PBM binding z-score [8] | PBM binding z-score [9] | PBM binding z-score [10] | PBM binding z-score [11] | PBM binding z-score [12] | PBM binding z-score [13] | PBM binding z-score [14] | PBM binding z-score [15] | PBM binding z-score [16] | PBM binding z-score [17] | PBM binding z-score [18] | PBM binding z-score [19] | PBM binding z-score [20]
CGTCCAAGGTCATACGAGGTCAGTGAAGACAGAT | 7.86 | 7.57 | 5.5 | 6.63 | 1.78 | 5.87 | 5.57 | 5.9 | 2.88 | 4.6 | 3.46 | 4.63 | 1.25 | 0.789 | 5.5 | 9.7 | 6.69 | 2.69 | 5.43 | 
TTACCAAGGTCAGCTGAGGTCGTTGATCCAACTC | 6.04 | 5.5 | 2.43 | 4.31 | 0.419 | 4.83 | 3.85 | 4.1 | 1.27 | 2.92 | 2.24 | 3.75 | 0.41 | 0.114 | 1.8 | 3.87 | 4.4 | 0.314 | 5.06 | 
CGTCCAAGGTCAAGGGCAGTGAAAGAGACTCGAA | 7.12 | 4.83 | 0.283 | 3.68 | 0.0141 | 5.93 | 5.48 | 5.38 | 1.76 | 4.07 | 2.83 | 4 | 0.426 | -0.438 | 1.82 | 0.609 | 3.82 | 1.15 | 5.64 | 
ATACCAAGGTCATCGTGAGGTCGTTGATACTAAC | 7.59 | 6.05 | 4.44 | 5.33 | 1.71 | 5.74 | 6.03 | 5.6 | 2.72 | 4.27 | 2.34 | 4.3 | 2.33 | 1.42 | 4.01 | 5.81 | 6 | 1.56 | 5.36 | 
TCTCGGAGGACACGAAAGGGCAGAGCTCGACATC | 0.131 | 0.581 | -0.282 | -0.082 | -0.72 | 0.48 | 0.29 | 0.85 | 1.65 | 1.2 | 1.43 | 0.279 | -1.54 | -1.04 | -0.108 | -0.585 | 0.468 | -0.203 | 2.42 | 
ATATGTAGGTTACATCCGGGTCATTCTGGCTATG | 2.03 | 3.94 | 1.66 | 3.12 | 0.83 | 4.43 | 6.19 | 4.83 | 2.69 | 3.95 | 7.39 | 7.49 | 2.61 | 2.66 | 1.91 | 0.712 | 3.04 | 0.96 | 2.21 | 
ATACGTAGGTTACATCCGGGTCATTCAGGCTATG | 2.32 | 4.39 | 1.12 | 2.83 | 0.366 | 3.03 | 1.57 | 1.54 | 0.526 | 1.13 | 1.15 | 2.36 | 1.24 | 0.742 | 1.87 | 2.6 | 3.48 | 0.687 | 2.27 | 
ATCAAAAGGTCGAAGGTGAGTATACCCACCCGAA | 5.02 | 4 | 0.531 | 2.87 | 0.821 | 5.02 | 5.28 | 5.42 | 3.17 | 4.75 | 0.661 | 2.86 | 1.48 | 0.784 | 2.7 | -0.118 | 4.72 | 0.445 | 4.05 | 
TCTTATAGATCAATAGAGGTTAAGAAAGTGCGCT | 1.14 | 4.21 | 0.848 | 2 | 0.0677 | 1.92 | 0.685 | 2.02 | 3.21 | 2.51 | 1.88 | 0.653 | 0.623 | 0.528 | 1.11 | 0.488 | 1.99 | 0.901 | 1.03 | 
ATATGTAGGTTAGAGTCATTCAGAAAGTAGGGAA | 0.573 | 1.04 | 0.277 | 1.02 | 0.605 | 2.75 | 4.27 | 4.03 | 1.69 | 3.08 | 6.33 | 6.41 |  | 1.55 | 1.2 | 0.624 | 0.989 | 1.78 | 1.02 | 0.349
ATATGTAGGTTACATCCGAGTCATTCAGGCTATG | 0.413 | 1.95 | 0.304 | 0.957 | 0.682 | 3.1 | 5.14 | 4.01 | 1.78 | 3.1 | 6.76 | 7.07 | 4.51 | 3.39 | 0.982 | 0.05 | 0.757 | 0.574 | 0.973 | 
ATATGTAGGTTAGGGTCATACAGAAAGTAGGGAA | 4.95 | 4.24 | 0.95 | 4.42 | 1.32 | 5.66 | 8.3 | 6.82 | 4.46 | 6.69 | 6.63 | 6.88 |  | 2.42 | 2.62 | 1.46 | 5.03 | 1.3 | 3.53 | 4.21
CGTCAACGTTCAACTAAGGTAACGTAAAGCACGC | 0.828 | 0.246 | 0.102 | 0.277 | 0.346 | 0.566 | 0.682 | 0.178 | -0.166 | -0.0957 | -0.0681 | 0.225 | 0.181 | -0.155 | 0.349 | -0.0969 | 2.07 | 0.331 | 0.991 | 
GGAACGAGGGCATTCGAGTTGATAGCATGGCGAT | 1.35 | 1.46 | -0.481 | -0.0953 | -0.345 | 1.38 | 0.867 | 0.479 | -0.23 | -0.0469 | 2.91 | 2.18 | -0.045 | 0.402 | -0.267 | 1.45 | 0.423 | -0.292 | 1.73 | 
ACTAGTAGGTCAGCTGAGGTCACACACAATTCGG | 6.7 | 6.09 | 5.43 | 5.14 | 1.5 | 5.36 | 7.75 | 6.54 | 4.28 | 6.26 | 7.68 | 7.77 | 2.63 | 2.31 | 6.08 | 4.54 | 6.25 | 4.07 | 5.01 | 
